Results filed as inconclusive are left out. Active and inactive are the calls of the source. Rule for the calls, unless noted: active = hit-call score of the fitted dose curve at least 0.9, where 1 is the maximum; inconclusive = response in the unintended direction; inactive = score below 0.9.
What was measured:
[1] = ATG_TCF_b_cat_CIS: Attagene CIS-FACTORIAL HepG2 Assay for human T-Cell-Factor with beta-catenin (TCF/b-cat) (AID 2282965; active = hit-call score of the fitted dose curve at least 0.9, where 1 is the maximum; inactive = score below 0.9); conditions: HepG2 TCF/beta-catenin cis-reporter transcription, actives raise or lower the signal
Procedure, shortened: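 Endogenous TCF/LEF activity read as reporter transcript level via RT-PCR and capillary electrophoresis fluorescence in transfected HepG2, 24 h exposure; gain or loss of signal fitted against DMSO controls.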

[2] = ATG_TAL_CIS: Attagene CIS-FACTORIAL HepG2 Assay for human TAL Basal Promoter (AID 2282966; active = hit-call score of the fitted dose curve at least 0.9, where 1 is the maximum; inactive = score below 0.9;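 note: background control endpoint measuring basal TAL promoter reporter mRNA not a specific factor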); conditions: HepG2 Attagene cis-factorial TAL promoter reporter; actives raise or lower the signal
Procedure, shortened: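 Transiently transfected HepG2 (cis-regulated reporter units), 24 h treatment, mRNA read by fluorescent CE after RT-PCR; bidirectional fit, DMSO baseline.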

[3] = ATG_TGFb_CIS: Attagene CIS-FACTORIAL HepG2 Assay for human Transforming Growth Factor (TGF) (AID 2282967; active = hit-call score of the fitted dose curve at least 0.9, where 1 is the maximum; inactive = score below 0.9); conditions: HepG2 Attagene CIS TGFb reporter, mRNA transcription; actives raise or lower the signal
Procedure, shortened: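 Transient MRTU transfection of HepG2 (FuGene 6). Dose 24 h. TriZol RNA, oligo(dT) RT, PCR, 6-FAM primer extension, HpaI cut, CE. Bidirectional fit, DMSO = baseline.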

[4] = biological target: Nuclear receptor subfamily 1 group I member 3 (Homo sapiens) (UniProt Q14994); experiment: ATG_CAR_TRANS: Attagene TRANS-FACTORIAL HepG2 Assay for human Constitutive Androstane Receptor (CAR) (AID 2282969); conditions: HepG2 Attagene TRANS-FACTORIAL CAR reporter;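 note: activators raise reporter mRNA above DMSO so AC50 marks induction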
Procedure, shortened: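 Signal is reporter mRNA induction relative to DMSO, measured 24 h after dosing by RT-PCR with fluorescent primer extension and capillary electrophoresis. Human HepG2 liver cells carried transiently transfected chimeric NR-Gal4/GAL4-UAS reporter constructs.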

[5] = biological target: X-box-binding protein 1 (Homo sapiens) (UniProt P17861); experiment: ATG_Xbp1_CIS: Attagene CIS-FACTORIAL HepG2 Assay for human X-box Binding Protein 1 (XBP1) (AID 2282972; active = hit-call score of the fitted dose curve at least 0.9, where 1 is the maximum; inactive = score below 0.9); conditions: HepG2 XBP1 cis-element reporter, Attagene multiplex; actives raise or lower the signal
Procedure, shortened: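 Reporter transcripts were quantified by RT-PCR with fluorescent primer extension and capillary electrophoresis after 24 h chemical exposure. Cells: transiently transfected HepG2 carrying cis-regulated reporter constructs; data fitted bidirectionally relative to DMSO.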

[6] = biological target: Oxysterols receptor LXR-beta (Homo sapiens) (UniProt P55055); experiment: ATG_LXRb_TRANS: Attagene TRANS-FACTORIAL HepG2 Assay for human Liver X Receptor beta (LXRb) (AID 2282981); conditions: HepG2 Attagene TRANS GAL4-LXRb reporter, mRNA
Procedure, shortened: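 After 24 h of chemical treatment, transfected HepG2 cells yield total RNA; reporter cDNA is PCR-amplified, FAM-labelled, HpaI-cut and run on capillary electrophoresis. Signal reflects chimeric LXRb-Gal4 activity on GAL4-UAS reporters.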

[7] = ATG_M_06_TRANS: Attagene TRANS-FACTORIAL HepG2 Assay for M06 Transcription Factor (Internal Marker) (AID 2282983); conditions: HepG2 Attagene TRANS M06 internal marker reporter
Procedure, shortened: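 In this multiplexed HepG2 system, compounds are incubated 24 h with cells carrying GAL4-UAS reporter units. Reporter RNA is amplified and resolved by capillary electrophoresis, and induction is scored against DMSO.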

[8] = biological target: Nuclear receptor subfamily 4 group A member 2 (Homo sapiens) (UniProt P43354); experiment: ATG_NURR1_TRANS: Attagene TRANS-FACTORIAL HepG2 Assay for human Nuclear Receptor Related Protein 1 (NURR1) (AID 2282985); conditions: HepG2 Attagene TRANS reporter, mRNA readout
Procedure, shortened: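 Measures transcriptional activation by an exogenous NR-Gal4 chimera in transfected HepG2 liver cells. After 24 h, reporter RNA is reverse-transcribed, amplified and resolved by capillary electrophoresis; DMSO defines baseline.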

[9] = ATG_VDRE_CIS: Attagene CIS-FACTORIAL HepG2 Assay for human Vitamin D Receptor Element (VDRE) (AID 2282968; active = hit-call score of the fitted dose curve at least 0.9, where 1 is the maximum; inactive = score below 0.9); conditions: HepG2 VDRE cis-reporter transcription, actives raise or lower the signal
Procedure, shortened: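 Measures endogenous factor activity through cis-element-driven reporter transcripts in transiently transfected HepG2. Cells are treated 24 h; reporter mRNA is quantified by RT-PCR and capillary electrophoresis; fitting is bidirectional.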

[10] = biological target: Estrogen receptor (Homo sapiens) (UniProt P03372); experiment: ATG_ERa_TRANS: Attagene TRANS-FACTORIAL HepG2 Assay for human Estrogen Receptor alpha (ERa) (AID 2282970); conditions: HepG2 Attagene TRANS ERa GAL4 reporter, mRNA
Procedure, shortened: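 One of 30 multiplexed endpoints from a HepG2 TRANS system, this one reports ERa-Gal4-driven reporter mRNA. Transcripts were quantified 24 hours post-dosing by fluorescent RT-PCR and capillary electrophoresis, with activity scored as induction over DMSO.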

[11] = ATG_M_19_TRANS: Attagene TRANS-FACTORIAL HepG2 Assay for M19 Transcription Factor (Internal Marker) (AID 2282974); conditions: HepG2 Attagene TRANS-FACTORIAL M19 internal marker reporter
Procedure, shortened: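 Gain-of-signal in reporter mRNA, relative to DMSO, was scored from capillary electrophoresis fluorescence. HepG2 cells carried transiently transfected multiple reporter transcription units and were incubated with test chemicals for 24 h.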

[12] = ATG_GAL4_TRANS: Attagene TRANS-FACTORIAL HepG2 Assay for GAL4 (Internal Marker) (AID 2282976); conditions: HepG2 Attagene TRANS GAL4 internal marker reporter
Procedure, shortened: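 HepG2 cells transiently transfected with multiplexed GAL4-UAS reporter constructs were dosed for 24 h. Reporter mRNA was measured by RT-PCR, 6-FAM primer extension, HpaI digestion and capillary electrophoresis, and gain of signal was fitted relative to DMSO.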

[13] = biological target: Oxysterols receptor LXR-alpha (Homo sapiens) (UniProt Q13133); experiment: ATG_LXRa_TRANS: Attagene TRANS-FACTORIAL HepG2 Assay for human Liver X Receptor alpha (LXRa) (AID 2282980); conditions: HepG2 Attagene TRANS reporter, LXRa transactivation
Procedure, shortened: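 HepG2 cells were transiently transfected with multiplexed reporter units driven by chimeric LXRa–GAL4 fusion proteins, then dosed for 24 h. Reporter mRNA was quantified by RT-PCR, fluorescent labelling and capillary electrophoresis; gain of signal fitted against DMSO baseline.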

[14] = biological target: Hepatocyte nuclear factor 4-alpha (Homo sapiens) (UniProt P41235); experiment: ATG_HNF4a_TRANS: Attagene TRANS-FACTORIAL HepG2 Assay for human Hepatocyte Nuclear Factor 4 alpha (HNF4a) (AID 2282982); conditions: HepG2 HNF4a transactivation reporter, mRNA readout
Procedure, shortened: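 Multiplexed reporter assay: transfected HepG2, 24 h exposure, total RNA → oligo(dT) RT → PCR → 6-FAM extension → HpaI digest → CE fluorescence. DMSO = negative control.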

[15] = biological target: Glucocorticoid receptor (Homo sapiens) (UniProt P04150); experiment: ATG_GR_TRANS: Attagene TRANS-FACTORIAL HepG2 Assay for human Glucocorticoid Receptor (GR) (AID 2282978); conditions: HepG2 Attagene TRANS GR reporter, mRNA transcription;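 note: activators score as hits since higher reporter transcript over DMSO is fitted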
Procedure, shortened: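 HepG2 transient transfection, multiple reporter units, GAL4-UAS under NR-GAL4 chimera control. 24 h treatment. Reporter mRNA by RT-PCR/CE fluorescence, DMSO as negative control.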

[16] = biological target: Estrogen-related receptor gamma (Homo sapiens) (UniProt P62508); experiment: ATG_ERRg_TRANS: Attagene TRANS-FACTORIAL HepG2 Assay for human Estrogen-Related Receptor gamma (ERRg) (AID 2282977); conditions: HepG2 Attagene TRANS reporter, ERRg transactivation;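 note: hits increase reporter signal over DMSO so potencies reflect activators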
Procedure, shortened: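 Exogenous NR-Gal4 chimera activity was assessed in HepG2 cells bearing transfected GAL4-UAS reporters. After 24 h dosing, total RNA underwent RT-PCR, fluorescent primer extension and HpaI digestion before capillary electrophoresis, with gain of signal scored against DMSO.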

[17] = biological target: Bile acid receptor (Homo sapiens) (UniProt Q96RI1); experiment: ATG_FXR_TRANS: Attagene TRANS-FACTORIAL HepG2 Assay for Farnesoid X Receptor (FXR) (AID 2282979); conditions: HepG2 Attagene TRANS FXR-GAL4 reporter transcription;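 note: hits raise reporter mRNA above DMSO so AC50 marks FXR activation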
Procedure, shortened: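 HepG2 cells transiently transfected with reporter constructs in which a chimeric FXR-GAL4 protein drives a GAL4-UAS reporter; 24 h compound exposure. Reporter mRNA measured by RT-PCR, FAM labelling, HpaI digestion and capillary electrophoresis; gain-of-signal versus DMSO.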

[18] = ATG_M_32_TRANS: Attagene TRANS-FACTORIAL HepG2 Assay for M32 Transcription Factor (Internal Marker) (AID 2282984); conditions: HepG2 Attagene TRANS M32 internal marker reporter;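 note: transcript level of a background control reporter unit measured by RT-PCR and capillary electrophoresis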
Procedure, shortened: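 Cell-based TRANS-format assay in HepG2: exogenous chimeric GAL4 reporter units transiently expressed, compounds applied 24 h. Reporter mRNA detected by RT-PCR plus capillary electrophoresis; this readout is an internal background marker.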

[19] = biological target: Transcriptional activator Myb (Homo sapiens) (UniProt P10242); experiment: ATG_Myb_CIS: Attagene CIS-FACTORIAL HepG2 Assay for human Myeloblastosis (Myb) Proto-Oncogene Transcription Factor (AID 2282986; active = hit-call score of the fitted dose curve at least 0.9, where 1 is the maximum; inactive = score below 0.9); conditions: HepG2 Attagene CIS-FACTORIAL Myb reporter transcription; actives raise or lower the signal
Procedure, shortened: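 Multiplexed cis-reporter system in HepG2: transient transfection, 24 h treatment, mRNA readout by RT-PCR and capillary electrophoresis. Both increases and decreases are scored versus DMSO negative control.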

[20] = biological target: Steroid hormone receptor ERR1 (Homo sapiens) (UniProt P11474); experiment: ATG_ERRa_TRANS: Attagene TRANS-FACTORIAL HepG2 Assay for human Estrogen-Related Receptor alpha (ERRa) (AID 2282971); conditions: HepG2 Attagene TRANS reporter, ERRa transactivation
Procedure, shortened: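 HepG2 cells transiently transfected with multiplexed GAL4-UAS reporter units reading chimeric ERRa-Gal4 activity; 24 h compound exposure. Reporter mRNA measured by RT-PCR, 6-FAM labelling, HpaI digest and capillary electrophoresis; gain of signal fitted versus DMSO baseline.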

Measured: AC50

Sequence of Nuclear receptor subfamily 4 group A member 2 (Homo sapiens) (P43354 whole entry, looked up, the tested form may be a part): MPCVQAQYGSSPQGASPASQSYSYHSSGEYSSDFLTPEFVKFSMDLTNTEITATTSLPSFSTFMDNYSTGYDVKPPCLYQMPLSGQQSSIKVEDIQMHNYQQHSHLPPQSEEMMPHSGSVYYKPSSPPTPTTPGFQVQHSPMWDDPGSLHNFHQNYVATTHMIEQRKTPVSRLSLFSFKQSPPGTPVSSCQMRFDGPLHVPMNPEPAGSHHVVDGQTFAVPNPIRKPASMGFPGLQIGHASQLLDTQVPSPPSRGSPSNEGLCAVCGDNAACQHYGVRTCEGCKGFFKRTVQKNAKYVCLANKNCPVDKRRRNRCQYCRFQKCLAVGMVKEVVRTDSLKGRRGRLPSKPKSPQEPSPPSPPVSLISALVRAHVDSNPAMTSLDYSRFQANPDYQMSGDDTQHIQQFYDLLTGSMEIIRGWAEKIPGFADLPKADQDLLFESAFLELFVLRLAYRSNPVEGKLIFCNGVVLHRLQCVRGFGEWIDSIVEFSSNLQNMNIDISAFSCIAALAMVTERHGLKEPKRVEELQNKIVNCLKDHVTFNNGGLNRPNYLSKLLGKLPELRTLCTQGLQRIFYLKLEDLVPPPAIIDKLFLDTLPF
Sequence of Oxysterols receptor LXR-beta (Homo sapiens) (P55055 whole entry, looked up, the tested form may be a part): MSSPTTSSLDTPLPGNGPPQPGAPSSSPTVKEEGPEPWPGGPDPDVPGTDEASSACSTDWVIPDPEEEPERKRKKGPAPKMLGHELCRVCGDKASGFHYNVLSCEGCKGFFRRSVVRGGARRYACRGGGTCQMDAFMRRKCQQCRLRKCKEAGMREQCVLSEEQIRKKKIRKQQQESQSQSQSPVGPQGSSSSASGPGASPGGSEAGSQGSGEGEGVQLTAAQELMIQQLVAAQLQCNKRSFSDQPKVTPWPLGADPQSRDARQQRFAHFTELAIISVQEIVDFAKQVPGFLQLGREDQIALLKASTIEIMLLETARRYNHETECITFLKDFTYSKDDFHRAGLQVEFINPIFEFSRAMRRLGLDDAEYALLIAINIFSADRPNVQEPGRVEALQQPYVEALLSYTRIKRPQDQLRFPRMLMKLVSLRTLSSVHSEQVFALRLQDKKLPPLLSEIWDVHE
Sequence of Glucocorticoid receptor (Homo sapiens) (P04150 whole entry, looked up, the tested form may be a part): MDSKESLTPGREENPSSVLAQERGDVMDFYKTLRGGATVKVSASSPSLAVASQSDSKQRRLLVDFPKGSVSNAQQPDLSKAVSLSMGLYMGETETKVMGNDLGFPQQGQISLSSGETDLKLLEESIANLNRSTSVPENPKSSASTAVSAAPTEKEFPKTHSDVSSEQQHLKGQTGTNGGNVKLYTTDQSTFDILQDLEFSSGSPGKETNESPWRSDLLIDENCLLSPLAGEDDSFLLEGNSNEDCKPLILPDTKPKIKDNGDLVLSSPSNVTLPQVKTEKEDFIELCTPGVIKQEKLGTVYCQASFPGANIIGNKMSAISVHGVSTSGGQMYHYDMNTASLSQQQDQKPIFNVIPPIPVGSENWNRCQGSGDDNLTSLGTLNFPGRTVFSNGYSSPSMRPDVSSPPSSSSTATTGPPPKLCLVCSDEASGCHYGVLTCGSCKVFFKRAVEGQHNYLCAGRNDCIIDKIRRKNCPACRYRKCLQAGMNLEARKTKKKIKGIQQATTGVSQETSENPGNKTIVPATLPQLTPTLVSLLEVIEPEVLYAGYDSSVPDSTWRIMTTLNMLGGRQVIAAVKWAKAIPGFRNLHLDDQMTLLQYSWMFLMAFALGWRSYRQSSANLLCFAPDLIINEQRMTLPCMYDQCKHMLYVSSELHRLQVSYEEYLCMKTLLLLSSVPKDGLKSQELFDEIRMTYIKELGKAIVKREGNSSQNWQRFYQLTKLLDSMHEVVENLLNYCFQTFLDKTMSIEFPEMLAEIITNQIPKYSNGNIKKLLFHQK
Sequence of Oxysterols receptor LXR-alpha (Homo sapiens) (Q13133 whole entry, looked up, the tested form may be a part): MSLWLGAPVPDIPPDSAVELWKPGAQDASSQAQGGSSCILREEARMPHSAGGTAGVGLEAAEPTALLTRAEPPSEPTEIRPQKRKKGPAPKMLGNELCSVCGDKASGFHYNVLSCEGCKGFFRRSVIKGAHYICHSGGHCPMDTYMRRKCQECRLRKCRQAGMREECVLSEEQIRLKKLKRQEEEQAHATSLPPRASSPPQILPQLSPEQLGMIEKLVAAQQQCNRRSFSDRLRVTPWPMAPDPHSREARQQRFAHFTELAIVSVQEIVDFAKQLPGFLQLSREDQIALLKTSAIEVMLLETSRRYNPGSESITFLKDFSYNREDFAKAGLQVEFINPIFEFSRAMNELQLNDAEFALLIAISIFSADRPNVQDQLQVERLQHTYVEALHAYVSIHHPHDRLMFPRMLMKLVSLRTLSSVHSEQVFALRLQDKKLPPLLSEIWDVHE
Sequence of Estrogen receptor (Homo sapiens) (P03372 whole entry, looked up, the tested form may be a part): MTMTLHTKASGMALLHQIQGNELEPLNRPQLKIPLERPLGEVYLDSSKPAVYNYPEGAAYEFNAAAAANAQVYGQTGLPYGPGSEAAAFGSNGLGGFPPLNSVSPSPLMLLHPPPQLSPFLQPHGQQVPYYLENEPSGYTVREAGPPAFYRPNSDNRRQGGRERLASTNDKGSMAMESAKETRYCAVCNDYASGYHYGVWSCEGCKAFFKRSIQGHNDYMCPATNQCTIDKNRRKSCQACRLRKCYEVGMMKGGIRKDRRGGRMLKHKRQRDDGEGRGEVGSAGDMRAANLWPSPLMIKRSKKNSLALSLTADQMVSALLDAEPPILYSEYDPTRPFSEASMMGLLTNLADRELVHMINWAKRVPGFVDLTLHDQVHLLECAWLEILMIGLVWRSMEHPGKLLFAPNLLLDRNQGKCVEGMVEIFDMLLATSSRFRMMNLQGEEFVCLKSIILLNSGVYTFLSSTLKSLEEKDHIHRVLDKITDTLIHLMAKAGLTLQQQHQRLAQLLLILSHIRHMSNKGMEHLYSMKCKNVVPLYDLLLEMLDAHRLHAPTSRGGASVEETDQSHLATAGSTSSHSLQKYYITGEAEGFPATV
Sequence of X-box-binding protein 1 (Homo sapiens) (P17861 whole entry, looked up): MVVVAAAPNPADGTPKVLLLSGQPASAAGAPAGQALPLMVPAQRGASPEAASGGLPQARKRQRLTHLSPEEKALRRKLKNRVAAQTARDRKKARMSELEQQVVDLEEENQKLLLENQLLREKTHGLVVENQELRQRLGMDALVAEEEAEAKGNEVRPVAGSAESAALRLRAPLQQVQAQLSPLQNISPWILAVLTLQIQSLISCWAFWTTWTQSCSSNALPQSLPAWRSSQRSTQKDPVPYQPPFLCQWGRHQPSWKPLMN
Sequence of Estrogen-related receptor gamma (Homo sapiens) (P62508 whole entry, looked up, the tested form may be a part): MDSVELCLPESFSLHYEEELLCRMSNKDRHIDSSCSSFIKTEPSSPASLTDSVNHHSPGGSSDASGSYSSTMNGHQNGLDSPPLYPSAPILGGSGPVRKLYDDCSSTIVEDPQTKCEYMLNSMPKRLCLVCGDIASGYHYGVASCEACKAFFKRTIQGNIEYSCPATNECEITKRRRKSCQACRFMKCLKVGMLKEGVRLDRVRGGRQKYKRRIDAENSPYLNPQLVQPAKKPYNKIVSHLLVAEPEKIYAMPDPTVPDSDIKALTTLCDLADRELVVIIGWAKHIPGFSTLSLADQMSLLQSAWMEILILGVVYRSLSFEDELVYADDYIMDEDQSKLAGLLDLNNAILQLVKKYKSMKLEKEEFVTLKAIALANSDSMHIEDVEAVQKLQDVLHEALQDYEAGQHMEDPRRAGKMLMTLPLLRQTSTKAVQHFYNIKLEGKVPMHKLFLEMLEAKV
Sequence of Nuclear receptor subfamily 1 group I member 3 (Homo sapiens) (Q14994 whole entry, looked up, the tested form may be a part): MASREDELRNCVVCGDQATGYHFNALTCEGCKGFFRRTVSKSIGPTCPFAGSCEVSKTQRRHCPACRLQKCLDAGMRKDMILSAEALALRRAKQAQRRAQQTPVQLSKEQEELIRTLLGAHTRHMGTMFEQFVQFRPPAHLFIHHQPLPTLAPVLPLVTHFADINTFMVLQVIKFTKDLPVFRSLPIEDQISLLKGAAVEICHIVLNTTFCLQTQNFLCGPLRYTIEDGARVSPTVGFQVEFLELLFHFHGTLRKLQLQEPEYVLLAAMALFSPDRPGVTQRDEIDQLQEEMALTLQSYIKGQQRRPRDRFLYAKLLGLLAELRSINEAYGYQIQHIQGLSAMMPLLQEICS
Sequence of Hepatocyte nuclear factor 4-alpha (Homo sapiens) (P41235 whole entry, looked up): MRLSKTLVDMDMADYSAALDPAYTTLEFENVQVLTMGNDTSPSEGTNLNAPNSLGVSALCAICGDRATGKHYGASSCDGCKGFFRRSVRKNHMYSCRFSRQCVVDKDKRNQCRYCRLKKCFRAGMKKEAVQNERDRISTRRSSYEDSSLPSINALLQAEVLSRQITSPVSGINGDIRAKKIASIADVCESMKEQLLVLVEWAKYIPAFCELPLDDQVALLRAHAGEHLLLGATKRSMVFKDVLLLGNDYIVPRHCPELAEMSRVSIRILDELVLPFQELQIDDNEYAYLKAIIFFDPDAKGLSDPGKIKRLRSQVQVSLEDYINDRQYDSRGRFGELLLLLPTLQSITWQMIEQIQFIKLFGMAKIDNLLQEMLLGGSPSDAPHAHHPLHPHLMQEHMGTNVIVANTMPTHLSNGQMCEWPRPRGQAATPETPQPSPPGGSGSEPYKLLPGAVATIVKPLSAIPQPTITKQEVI
Sequence of Bile acid receptor (Homo sapiens) (Q96RI1 whole entry, looked up, the tested form may be a part): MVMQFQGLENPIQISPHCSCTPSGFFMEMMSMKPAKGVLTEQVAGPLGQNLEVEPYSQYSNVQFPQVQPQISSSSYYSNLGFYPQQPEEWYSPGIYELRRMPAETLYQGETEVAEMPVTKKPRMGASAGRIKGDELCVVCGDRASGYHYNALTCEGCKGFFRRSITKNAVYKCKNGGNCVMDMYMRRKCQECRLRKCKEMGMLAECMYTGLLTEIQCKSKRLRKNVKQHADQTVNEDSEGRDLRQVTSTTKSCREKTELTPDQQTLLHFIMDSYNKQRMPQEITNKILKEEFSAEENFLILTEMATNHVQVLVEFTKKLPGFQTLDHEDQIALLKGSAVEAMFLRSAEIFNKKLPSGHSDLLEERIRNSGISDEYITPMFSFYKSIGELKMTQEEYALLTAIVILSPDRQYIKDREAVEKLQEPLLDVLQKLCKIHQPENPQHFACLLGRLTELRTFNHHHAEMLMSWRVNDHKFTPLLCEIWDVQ

Nc1ccc2c(c1)C(=O)c1ccccc1C2=O
inactive: [1] | [2] | [3] | [4] | [5] | [6] | [7] | [8]

c1cc(-c2ccncc2)ccn1
inactive: [1] | [2] | [3] | [9] | [10] | [5] | [11] | [12] | [13] | [14] | [8]

Cc1cccc(Nc2cc(Cl)nc(SCC(=O)O)n2)c1C
inactive: [1] | [2] | [3] | [9] | [10] | [5] | [12] | [15] | [7]

Cc1cc(NC(=O)C(=O)O)cc(C)c1Oc1ccc(O)c2c1CCC2
not listed: [11] | [13] | [19] | [20]
inactive: all other assays above

COc1ccc2c(c1)c(CC(=O)O)c(C)n2C(=O)c1ccc(Cl)cc1
inactive: [1] | [2] | [3] | [9] | [5] | [11] | [13] | [18] | [19]

COCCOC[C@H](CC1(C(=O)NC2CCC(C(=O)O)CC2)CCCC1)C(=O)Oc1ccc2c(c1)CCC2 (some centres undefined)
active: [9] 48.5 µM
not listed: [4] | [10] | [11] | [13] | [14] | [17] | [18] | [19]
inactive: all other assays above

Oc1ccc2ccccc2c1N=Nc1ccccc1
inactive: [1] | [2] | [4] | [5] | [13] | [6] | [14] | [7] | [8]
active: [3] 100 µM | [10] 2.86 µM

COc1ccc(C)cc1N
not listed: [10] | [14] | [16] | [17] | [18] | [19] | [20]
inactive: all other assays above

CC=Cc1ccc(O)c(OC)c1
inactive: [1] | [2] | [3] | [10] | [5] | [12] | [7] | [8]

CCNc1cccc(C)c1
not listed: [10] | [11] | [12] | [14] | [15] | [17] | [18] | [20]
inactive: all other assays above

— PubChem BioAssay (EPA / NIEHS)
